SENP7 inh – blocks the human protease SENP7 | recombinant SENP7, Z-RLRGG-aminoluciferin luminescence, 40 min | inhibition, % at 5 µM | AID 434973 | 330,000 compounds, 1.5% hits;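 active = inhibition above about 50% at the single test dose, limit read from the data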;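 note: plate controls were DMSO with enzyme for no effect and no enzyme buffer wells for full effect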
Target sequence (Q9BQF6 706-1050 limits assumed): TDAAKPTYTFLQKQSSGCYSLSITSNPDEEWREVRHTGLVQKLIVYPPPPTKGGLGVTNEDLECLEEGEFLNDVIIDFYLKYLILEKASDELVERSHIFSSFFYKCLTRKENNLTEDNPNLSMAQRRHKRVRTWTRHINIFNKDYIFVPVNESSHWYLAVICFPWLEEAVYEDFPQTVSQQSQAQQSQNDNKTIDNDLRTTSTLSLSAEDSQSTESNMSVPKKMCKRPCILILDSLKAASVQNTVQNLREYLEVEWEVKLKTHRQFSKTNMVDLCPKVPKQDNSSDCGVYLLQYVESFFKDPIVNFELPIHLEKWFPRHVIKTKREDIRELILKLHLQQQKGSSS
SENP8 block-1 – inhibitors of human SENP8 protease | 360,000 compounds, 0.64% hits | Q96LD8 | recombinant SENP8, Nedd8 substrate fluorescence | inhibition, % at 20 µM | AID 602440; in the data active = inhibition mostly above about 40%, no sharp cut-off; inactive = mostly below about 27%
Target sequence (Q96LD8 whole entry, looked up): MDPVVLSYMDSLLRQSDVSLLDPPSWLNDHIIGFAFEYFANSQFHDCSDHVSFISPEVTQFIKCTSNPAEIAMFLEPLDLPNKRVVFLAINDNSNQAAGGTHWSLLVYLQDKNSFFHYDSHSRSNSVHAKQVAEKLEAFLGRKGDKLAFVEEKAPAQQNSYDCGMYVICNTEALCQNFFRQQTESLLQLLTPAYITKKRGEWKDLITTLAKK
SENP6 inh – inhibitors of human SENP6 protease; inhibition, % at 10 µM; 330,000 compounds, 1.8% hits; AID 2599; Recombinant SENP6 catalytic domain, aminoluciferin luminescence; Q9GZR1;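 active = inhibition above about 50% at the single tested dose, limit read from the data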;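 note: plate controls were DMSO wells with enzyme for no effect and DMSO wells lacking enzyme for full effect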
PPC-1+TRAIL kill – compounds killing PPC-1 cancer cells with TRAIL present (potentiator screen, no TRAIL-free arm); PPC-1 cells + TRAIL, ATPLite viability luminescence; cell killing (% activity), % at 4 µM or 5 µM; 220,000 compounds, 0.41% hits;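 active = cell killing above 50% in the first pass at 4 µM, then a duplicate retest at 5 µM averaging 50% or more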;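 note: plate controls were cells with TRAIL plus DMSO for no effect and medium-only wells lacking cells for full effect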
TRAIL sens C8 – caspase-8 TRAIL sensitization. NB7+C8 cells + TRAIL, ATPlite viability luminescence. 360,000 compounds, 1% hits. inhibition (viability loss, TRAIL sensitization), % at 10 µM;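 active = compounds causing at least 50% loss of cell viability in the single-dose screen, relative to plate controls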
SENP8 block-2 – inhibitors of human SENP8 protease. inhibition, % at 10 µM. AID 2540. Q96LD8. purified SENP8, Z-RLRGG-aminoluciferin cleavage, luminescence. 330,000 compounds, 1.2% hits; in the data active = inhibition above about 50%
SENP8 confirm – confirmation of human SENP8 protease inhibitors | shares compounds with SENP7 inh | Recombinant SENP8, Z-RLRGG-aminoluciferin luminescence, 60 min | inhibition, % at 12.5 µM | 6,200 compounds, 40% hits;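 active = mean inhibition across replicates above about 50%, limit read from the data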
SENP6 confirm – human SENP6 inhibition, confirmed; shares compounds with SENP7 inh; recombinant SENP6, Z-RLRGG-aminoluciferin luminescence; inhibition, % at 12.5 µM; 6,200 compounds, 58% hits; AID 488915
SENP7 conf – confirmation of human SENP7 protease inhibitors | inhibition, % at 12.5 µM | 6,200 compounds, 69% hits | recombinant SENP7, Z-RLRGG-aminoluciferin luminescence, 40 min | shares compounds with SENP7 inh
Casp3 SENP sel – inhibits human caspase-3 in SENP selectivity test; purified caspase-3, Z-DEVD-aminoluciferin luminescence, 60 min; shares compounds with SENP7 inh; AID 488918; 6,200 compounds, 60% hits; inhibition, % at 12.5 µM;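 active = mean inhibition above about 50%, limit read from the data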;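 note: plate controls were enzyme with DMSO for no effect and wells without caspase-3 for full effect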
SENP luc ctr – counter-screen for SENP inhibitors: luminescence interference. shares compounds with SENP7 inh. Pre-incubated SENP8/Z-RLRGG-aminoluciferin, luciferase luminescence interference. inhibition, % at 12.5 µM. 6,200 compounds, 39% hits. AID 488919;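 active = mean inhibition above about 50% when retested at one dose, limit read from the data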;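 note: plate controls were DMSO wells with completed reaction for no effect and substrate without enzyme for full effect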
Numbers without * were called inactive; · = no result given. An excerpt weighted towards active compounds, which were near 3% of everything screened.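 Rule for the calls, unless noted: active = mean inhibition above about 50% in the one-dose retest (limit read from the data); inactive = the rest.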

SMILES	SENP7 inh	SENP8 block-1	SENP6 inh	PPC-1+TRAIL kill	TRAIL sens C8	SENP8 block-2	SENP8 confirm	SENP6 confirm	SENP7 conf	Casp3 SENP sel	SENP luc ctr
COc1ccc(C(=O)Nc2ccc(OCC(F)(F)C(F)F)c(C(F)(F)F)c2)cc1OC	12	23	19	6	41	-7	·	·	·	·	·
Cc1c(C(=O)O)cccc1-c1ccc(/C=C2\SC(=O)NC2=O)o1	91*	-149	98*	·	4	98*	99*	100*	103*	97*	97*
O=[N+]([O-])c1ccc(CSc2nc3ccccc3o2)cc1	24	21	52*	-3	-1	16	53*	54*	66*	36	32
O=C(Cn1nnc(-c2ccccc2)n1)N/N=C/c1cccc([N+](=O)[O-])c1	-1	16	2	20	-9	-11	·	·	·	·	·
CCOC(=O)c1nnsc1NC(=O)Nc1ccc(OC)cc1	51*	5	-17	8	7	-8	13	10	10	12	-4
CC(=C/c1ccccc1)/C=N/NC(=O)c1cccs1	79*	-22	83*	6	58*	75*	42	80*	96*	70*	34
O=C(O)c1nccnc1C(=O)Nc1ccc(Cl)cn1	2	11	97*	·	-5	11	-9	-7	-6	6	5
CC(=O)c1c(C)oc2ccc(OCc3ccccc3)cc12	33	10	55*	·	-5	34	31	29	68*	24	16
O=C(CSc1nccn1Cc1ccc(F)cc1)NC1CCCCC1	·	2	·	·	-7	·	·	·	·	·	·
Cc1cc(C(=O)COC(=O)c2ccc(O)cc2O)c(C)n1-c1ccccc1	61*	-4	89*	·	34	84*	88*	89*	96*	59*	32
O=c1oc(C2(O)CCCCC2)cc2ccc(-c3ccc4[nH]ccc4c3)cc12	53*	-360	12	·	21	10	-12	-4	-5	5	1
O=C(NCCCCCCCN1CCCCCCC1)C(C1CCCCC1)C1CCCCC1	·	11	·	·	31	·	·	·	·	·	·
COc1cc(-c2ccc(Nc3ccccc3C(=O)O)c(OC)c2)ccc1Nc1ccccc1C(=O)O	3	30	74*	11	24	60*	-9	55*	24	8	69*
Cc1cc(C)n(-c2nc(Nc3ccccc3)nc(-n3nc(C)cc3C)n2)n1	-6	1	-5	-12	-12	0	·	·	·	·	·
Cc1ccc2occ(/C=C/C(=O)O)c(=O)c2c1	32	-181	74*	1	-1	34	64*	58*	86*	58*	61*
Oc1ccc(-c2csc(-c3cccnc3)n2)cc1O	0	12	-13	7	23	-3	·	·	·	·	·
O=C(C1CC1)N1CCC(c2nc(-c3ccc(S(=O)(=O)N4CCCC4)cc3)no2)CC1	84*	14	10	-4	10	-4	9	10	-1	-6	-9
CC1CCN(C(=O)c2ccc(-c3ccccc3Cl)o2)CC1	42	6	72*	·	30	49	66*	66*	82*	51*	65*
O=[N+]([O-])c1ccccc1NCCNc1ncc(C(F)(F)F)cc1Cl	-1	30	-15	4	-6	-15	·	·	·	·	·
Cc1cccc(NC(=O)CNC(=O)CSc2nnc(C(F)(F)F)n2C)c1C	1	6	-18	·	4	-15	·	·	·	·	·
O=C(O)c1ccccc1-c1ccccc1C(=O)Nc1ccc(-c2nc3cc(Cl)ccc3o2)cc1	13	-396	25	-4	-5	20	·	·	·	·	·
Cc1ccc(NCC(=O)NNC2=NCCC2)c(C)c1	-7	8	-1	-4	1	2	·	·	·	·	·
Oc1ccc(-c2csc(-c3ccccc3)n2)cc1O	29	13	54*	12	22	36	60*	56*	73*	10	68*
CC(=O)c1cc(C#N)c(SCC(=O)O)nc1C	10	11	9	-11	0	1	·	·	·	·	·
Cc1ccc(-n2nc3c(n2)/C(=N/O)CC/C3=N\O)cc1	78*	-38	26	11	37	66*	8	2	5	2	4
SMILES	SENP7 inh	SENP8 block-1	SENP6 inh	PPC-1+TRAIL kill	TRAIL sens C8	SENP8 block-2	SENP8 confirm	SENP6 confirm	SENP7 conf	Casp3 SENP sel	SENP luc ctr
C#CCSc1nnc(-c2c[nH]c3ccccc23)n1C	-3	9	6	14	-4	9	·	·	·	·	·
O=C(Nc1ccc(-c2ccccc2)cc1)c1ccc2c(c1)S(=O)(=O)c1ccccc1C2=O	-4	24	5	·	15	2	·	·	·	·	·
Nc1cc(N)cc(-c2nc3ccccc3[nH]2)c1	13	-349	5	18	-24	7	·	·	·	·	·
CCOC(=O)c1sc(NC(=O)c2cc3c(s2)CCC(C)C3)nc1C (configuration not stated)	11	-376	20	11	-5	7	·	·	·	·	·
O=C(Nc1cccnc1)C1CC(=O)N(c2ccc(F)cc2)C1 (configuration not stated)	-6	14	-17	·	-1	3	·	·	·	·	·
Cc1ccc(/C(N)=N/OC(=O)Oc2ccccc2)cc1	4	21	-13	13	-5	-3	·	·	·	·	·
NC(=O)c1ccc(-c2noc(-c3cccc(Cl)c3)n2)cc1	58*	9	6	·	-4	14	-14	-8	8	16	-2
Cc1cc(C2=NNC(=NC3CC3)SC2)c(C)n1-c1ccccc1F	17	-3	33	64*	95*	80*	6	93*	100*	93*	60*
O=C(NNc1nc2ccccc2o1)c1ccccc1	0	2	64*	22	13	53*	16	69*	48	71*	44
CN1/C(=C/C(=O)c2cccs2)Sc2ccccc21	83*	-284	90*	46	57*	84*	94*	94*	102*	94*	92*
COc1ccc(C2NN=C(c3ccc(C)cc3)S2)cc1OC (configuration not stated)	94*	-394	93*	31	59*	92*	10	22	26	26	11
O=C(/C=C/Nc1ccccc1F)c1cccs1	100*	-79	96*	50*	87*	96*	97*	100*	103*	98*	97*

Bioassay records from PubChem BioAssay.
